We go through 58 compounds from PubChem BioAssay AID1878 (Sanford-Burnham Center for Chemical Genomics, 2009).

The campaign covered roughly 1,000 compounds. About 200 (20%) were called active. No stated cut-off is given here; in the data, active means inhibition above about 55%; inactive means the rest. Only a sample is shown. Measured potencies and affinities stand elsewhere.

In the experiment the target is Dual specificity protein phosphatase 3 (Homo sapiens) (UniProt P51452). Put plainly: VHR1 phosphatase inhibitors, biochemical (AID 1878). As to conditions: recombinant VHR phosphatase, fluorogenic substrate; at 13.3 µM; hits give high values.
Dual specificity protein phosphatase 3 (Homo sapiens), sequence (P51452 whole entry, looked up): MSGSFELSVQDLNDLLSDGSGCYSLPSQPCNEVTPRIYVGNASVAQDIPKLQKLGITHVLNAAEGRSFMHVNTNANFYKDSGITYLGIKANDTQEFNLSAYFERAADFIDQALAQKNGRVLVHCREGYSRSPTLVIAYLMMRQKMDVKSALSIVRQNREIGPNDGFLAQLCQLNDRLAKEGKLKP
The term inhibition denotes the drop in the measured response relative to a control, in per cent. Consider `CCc1ccc(/C=C2/SC(=S)N(CCC(=O)Nc3ccc(C(=O)O)cc3)C2=O)cc1`, for which the inhibition is 87.1% (active).

Take `O=C(Cn1ncc2c([nH]c3ccccc32)c1=O)N1CCOCC1`: the inhibition is 16.5% (inactive).

Turning to `O=C(CC12CC3CC(CC(C3)C1)C2)NCc1ccc(F)cc1`, the inhibition was -9.3% (inactive).

As to `CSc1nsc2nc(=O)c(/C=C3\C(C)=Nc4ccccc43)c(N)n12`, the inhibition is 7.5% (inactive).

`CCC1CCCCN1CCCNC(=O)CNC(=O)c1nn(-c2ccc(OC)c(Cl)c2)c(=O)c2ccccc12` (stereo not drawn): the inhibition was -5.3% (inactive).

Consider `COc1ccc(NCCC(O)c2ccc(Cl)cc2)cc1` (stereo not drawn), for which the inhibition is -2% (inactive).

As for `N=C1/C(=C/c2ccc(-c3cccc(C(=O)O)c3)o2)C(=O)N=C2SC=C(c3ccccc3)N12`, the inhibition was 79.5% (active).

For `CN(Cc1ccccc1)C(=O)COC(=O)COc1ccc(C#N)cc1`, the inhibition is -2.2% (inactive).

As for `O=P(Cc1ccccc1)(c1ccccc1)c1ccccc1`, the inhibition was 6.2% (inactive).

For the compound `O=C(Nc1cc([N+](=O)[O-])ccc1O)c1cccc(C(=O)Nc2cc([N+](=O)[O-])ccc2O)c1`, the inhibition is 98.4% (active).

In the case of `COc1cc2c(cc1OC)-c1cc(Nc3cccc(F)c3)nc(=O)n1CC2`, the inhibition was 14.3% (inactive).

On to `CC1CC(C)CN(CCCNC(=O)C2CCCN(S(=O)(=O)N3CC(C)CC(C)C3)C2)C1` (stereo not drawn), for which the inhibition is 20.9% (inactive).

Consider `COc1ccnc2c1c(=O)n(Cc1ccc(Cl)cc1)c(=O)n2C`, for which the inhibition is 0.3% (inactive).

For the compound `CC1=C(C(=O)OC(C)C)C(c2ccc(Cl)cc2)n2c(s/c(=C\c3ccc(OCC(=O)O)cc3)c2=O)=N1` (stereo not drawn), the inhibition was 97.4% (active).

In the case of `Cc1cc(C)c(S(=O)(=O)NCC2CCC(C(=O)NCCCN3CCC(C)CC3)CC2)c(C)c1` (stereo not drawn), the inhibition is -3.9% (inactive).

As for `CC1CCCC(C)N1/N=C/c1ccc(O)c(O)c1` (stereo not drawn), the inhibition is 2.9% (inactive).

As to `O=C(O)CCCNc1cc(N2CCC3(CC2)OCCO3)c2noc3c2c1C(=O)c1ccccc1-3`, the inhibition is 12.8% (inactive).

For `Cc1ccccc1-c1nc(CS(=O)(=O)CC(=O)NCCCN2CC(C)CC(C)C2)c(C)o1` (stereo not drawn), the inhibition is 28.9% (inactive).

With `O=C1NN(c2ccccc2)C(=O)/C1=C\c1ccccc1`, the inhibition is 5.2% (inactive).

`CCN1CCN(Cc2nnc(-c3ccc(C)cc3)o2)CC1`: the inhibition was -3.3% (inactive).

As to `Cc1ccc(N2CCN(c3ncccc3[N+](=O)[O-])CC2)c(C)c1`, the inhibition was 8.1% (inactive).

Regarding `Cc1cc(Br)c(S(=O)(=O)NCc2cccnc2)cc1C`, the inhibition was 5.2% (inactive).

As to `CCCCN(CC)CCNC(=O)C1CCN(S(=O)(=O)c2cccc3nsnc23)CC1`, the inhibition was 8.4% (inactive).

Take `O=C(Nc1ccc(C(=O)N2CCN(c3ccc(F)cc3)CC2)cc1)C1=CSCCO1`: the inhibition was 4.8% (inactive).

Take `O=S1(=O)N(Cc2ccccc2F)CCCN1Cc1c(F)cccc1Cl`: the inhibition is 44.5% (inactive).

For the compound `COc1ccccc1NS(=O)(=O)c1ccc2oc(SC)nc2c1`, the inhibition was -3.1% (inactive).

Turning to `Cc1cc(O)c(C=Nc2ccc(N3CCOCC3)cc2)c(C)c1Cl`, the inhibition is 0.1% (inactive).

Consider `Cc1ccccc1S(=O)(=O)Cc1ccc(C(=O)NCCCN2CCCC2)o1`, for which the inhibition is -7.1% (inactive).

For `CC1(C(=O)O)CCC(C(=O)NC2CCCCCC2)C1(C)C` (stereo not drawn), the inhibition was -1.3% (inactive).

On to `C=CCc1cc(Cl)ccc1OCCOCCNC(C)(C)C`, for which the inhibition is -15% (inactive).

Consider `COc1ccc(NC(=O)CN2C(=O)/C(=C3\SC(=S)N(CCC(=O)O)C3=O)c3ccccc32)cc1`, for which the inhibition is 74.7% (active).

As for `COc1ccc(NC(=O)c2cn(CCC#N)nc2-c2ccc(OC)c(OC)c2)cc1`, the inhibition was -8.4% (inactive).

For the compound `COc1ccc(C2CC(=O)C(C=NCCO)=C(O)C2)cc1` (stereo not drawn), the inhibition was -0.8% (inactive).

Turning to `Cc1ccc(-c2nn3c(C)nnc3s2)cc1NC(=O)c1ccc(-c2ccc(Cl)cc2Cl)o1`, the inhibition was 99.7% (active).

As to `Cc1c(CCCN)c2ccccc2n1Cc1ccccc1`, the inhibition was -12.5% (inactive).

On to `O=C(NCCN1CCOCC1)C(=O)NCC1OCCCN1S(=O)(=O)c1ccc(F)cc1` (stereo not drawn), for which the inhibition was -15.9% (inactive).

For `CSc1ncc(C(=O)Nc2ccccc2Cl)c(C)n1`, the inhibition was -1.1% (inactive).

For the compound `CCCN1C2CCCC1CC(NC(=O)c1ccccc1OC)C2` (stereo not drawn), the inhibition is -6.6% (inactive).

Regarding `O=C(NCc1c(O)ccc2ccccc12)c1ccccc1`, the inhibition was 2.1% (inactive).

On to `O=C(N/N=C/c1cccc([N+](=O)[O-])c1)c1cc2c(ccc3ccccc32)o1`, for which the inhibition is 98% (active).

Turning to `COc1ccc(N2CCN(c3ncnc4scc(-c5ccccc5)c34)CC2)cc1`, the inhibition was 16.6% (inactive).

Take `COc1ccccc1N1CCN(C2CCCN(C(=O)CCC(=O)N(C)C)C2)CC1` (stereo not drawn): the inhibition was -13.2% (inactive).

For `O=C(COC(=O)CNC(=O)c1ccc(Cl)cc1Cl)Nc1ccc(N2CCOCC2)cc1`, the inhibition was 1.8% (inactive).

In the case of `CCOc1ccc(C(=O)Nc2cc3c(cc2N2CCCC2)n(CC)c(=O)n3CC)cc1OCC`, the inhibition was -0.2% (inactive).

Turning to `CN(CCCNC(=O)CCc1cn(C)c2ccccc12)C1CCCCC1`, the inhibition is -3.3% (inactive).

Turning to `Cc1ccc(NC(=O)NC(=O)CN2CCN(c3ccc(O)cc3)CC2)c(C)c1`, the inhibition was -13.5% (inactive).

In the case of `O=C(O)CCC(=O)N1N=C(c2ccccc2)CC1c1ccc(Br)cc1` (stereo not drawn), the inhibition was -7.5% (inactive).

For `CCCCCCC(=O)Nc1nc(C)c(-c2csc(Nc3cc(OC)ccc3OC)n2)s1`, the inhibition is 11.7% (inactive).

In the case of `COc1cccc(C2NC(=O)CCC2[N+](=O)[O-])c1OC` (stereo not drawn), the inhibition is 3.9% (inactive).

As for `O=C1CCC(C(=O)N2CCCC2)CN1Cc1cccc(C(F)(F)F)c1` (stereo not drawn), the inhibition is -14.6% (inactive).

As to `O=C(N/N=C/c1cccnc1)c1cccc(NC(=O)c2ccc(Cl)cc2)c1`, the inhibition is 92.9% (active).

Regarding `Cc1cccc(C(=O)NCCCn2ccnc2)c1C`, the inhibition is -6.9% (inactive).

For `O=[N+]([O-])c1ccc(Oc2cccc3cccnc23)c(Cl)c1`, the inhibition was -14.5% (inactive).

Turning to `O=C(Cn1cncn1)N/N=C/c1ccccc1Cl`, the inhibition is -4.5% (inactive).

Turning to `COc1cccc(COC(=O)C2CCN(C(=O)c3ccccc3C)CC2)c1OC`, the inhibition is -4.4% (inactive).

For `CCOC(=O)C1CCCN(CC(=O)Nc2nccs2)C1` (stereo not drawn), the inhibition was 23.9% (inactive).

On to `Cc1nn(CC(=O)NCCCN2CCCCC2C)c(=O)c2cccn12` (stereo not drawn), for which the inhibition is -5.4% (inactive).

In the case of `CC(C)[C@H](NC(=O)C1CCN(S(=O)(=O)c2ccccc2)CC1)C(=O)NCc1ccccc1`, the inhibition is 12.2% (inactive).
